Here are results for 15 molecules from ChEMBL document CHEMBL1961873, “Compounds: GSK PKIS; Assays: Nanosyn kinase panel” (2012).

Values joined by “and” are separate entries in the source; they are usually repeats but may differ in a detail not shown here. Equal values may be shown once.

The test system of this test is Proto-oncogene tyrosine-protein kinase receptor Ret (Homo sapiens), P07949 [V804L]. As to conditions: at 1 µM.
Sequence of Proto-oncogene tyrosine-protein kinase receptor Ret (Homo sapiens), P07949 [V804L] (P07949 whole entry V804L): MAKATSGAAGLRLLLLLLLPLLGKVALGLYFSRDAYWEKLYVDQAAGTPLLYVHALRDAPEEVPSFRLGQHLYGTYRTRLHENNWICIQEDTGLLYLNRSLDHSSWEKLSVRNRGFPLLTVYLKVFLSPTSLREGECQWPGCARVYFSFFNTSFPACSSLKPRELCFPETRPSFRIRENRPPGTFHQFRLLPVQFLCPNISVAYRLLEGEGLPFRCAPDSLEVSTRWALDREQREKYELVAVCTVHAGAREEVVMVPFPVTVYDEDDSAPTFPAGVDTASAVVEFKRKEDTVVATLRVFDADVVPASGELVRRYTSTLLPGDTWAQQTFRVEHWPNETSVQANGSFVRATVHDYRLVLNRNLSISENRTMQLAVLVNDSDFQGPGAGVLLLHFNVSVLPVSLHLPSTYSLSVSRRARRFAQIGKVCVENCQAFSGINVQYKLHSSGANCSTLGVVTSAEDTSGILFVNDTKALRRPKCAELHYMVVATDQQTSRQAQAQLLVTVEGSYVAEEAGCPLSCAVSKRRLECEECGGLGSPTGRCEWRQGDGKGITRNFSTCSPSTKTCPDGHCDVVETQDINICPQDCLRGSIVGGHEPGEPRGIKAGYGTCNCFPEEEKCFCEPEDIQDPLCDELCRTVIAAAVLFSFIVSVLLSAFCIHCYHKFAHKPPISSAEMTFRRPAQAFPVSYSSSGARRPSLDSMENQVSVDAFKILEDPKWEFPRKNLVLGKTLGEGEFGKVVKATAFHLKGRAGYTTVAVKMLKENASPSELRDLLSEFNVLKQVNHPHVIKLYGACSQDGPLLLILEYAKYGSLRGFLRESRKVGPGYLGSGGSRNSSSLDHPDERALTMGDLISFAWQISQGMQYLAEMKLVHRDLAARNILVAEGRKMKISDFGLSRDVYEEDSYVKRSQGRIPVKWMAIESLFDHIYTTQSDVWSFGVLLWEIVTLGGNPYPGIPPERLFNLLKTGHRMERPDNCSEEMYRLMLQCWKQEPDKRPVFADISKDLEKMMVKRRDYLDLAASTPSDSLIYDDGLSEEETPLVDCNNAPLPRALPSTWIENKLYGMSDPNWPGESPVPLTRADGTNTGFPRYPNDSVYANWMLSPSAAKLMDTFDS
As usually defined, the inhibition is the share of the control response that was lost under treatment. Lower therefore signals a weak effect. For `Cc1cc(O)cc(C)c1/C=C/c1cncc(C(=O)OC(C)(C)C)c1`, the inhibition was found to be 11.6%.
Molecule `CS(=O)(=O)Nc1ccc(-c2ccc3c(NC(=O)C4CC4)n[nH]c3c2)cc1` came in with an inhibition of 8.77%.
The result for `COc1cc2c(cc1Nc1nc(Nc3cccc(F)c3C(N)=O)c3cc[nH]c3n1)N(C(=O)CN1CCN(C(C)C)CC1)CC2` reads 7.87%; that for `COC(=O)Nc1nc2cc(Oc3ccc(NC(=O)Nc4ccccc4)cc3)ccc2[nH]1`, 13.8%; that for `COc1ccccc1-c1cc(/C=C2\C(=O)Nc3ncc(Br)cc32)cc(Br)c1O`, 12%.
`O=C(Nc1n[nH]c2nnc(-c3cccnc3)cc12)C1CC1` returned an inhibition of 1.74%.
The result for `CCOc1ccc2c(-c3ccnc(Nc4cc(OC)cc(C(F)(F)F)c4)n3)cnn2n1` reads 5.01%.
Take `O=C(O[C@H]1CN[C@H](C#Cc2cc3ncnc(Nc4ccc(OCc5cccc(F)c5)c(Cl)c4)c3s2)C1)N1CCOCC1`: the inhibition was 6.95%.
For `CC1=C(C(=O)Nc2ccc3[nH]ncc3c2)C(c2ccc(F)cc2)N=C(c2ccc(C(F)(F)F)nc2)N1` (stereo not given) the value was 26.6%; for `Nc1nccc(-c2c(-c3ccc(F)cc3)ncn2C2CCNCC2)n1`, 9.24% and 2.58%; for `COc1c(C(N)=O)cc(-c2ccc(Cl)cc2)cc1-c1ccc(S(N)(=O)=O)cc1`, 9.45%.
For `CCS(=O)(=O)c1ccc(OC)c(Nc2ncc(-c3cccc(F)c3)o2)c1` the value was 33.8%; for `Cc1c2ccc(N(C)c3ccnc(Nc4cccc(S(N)(=O)=O)c4)n3)cc2nn1C`, 37.3%; for `CN(C)CCNC(=O)Nc1ccc(N(C)c2ccnc(Nc3ccc(CS(C)(=O)=O)cc3)n2)cc1`, 13.9%.
The molecule `COc1ccc2ncn(-c3cc(O[C@H](C)c4ccccc4C(F)(F)F)c(C(N)=O)s3)c2c1` showed an inhibition of 3.91%.
